Data taken from PubChem BioAssay (NCATS).
Inconclusive results are not listed. Where a call stands in place of a potency, no number is given. Unmarked numbers belong to inactive results. Calls of active or inactive are those of the source. Calls come from the whole dose curve; as a rule, active = well fitted inhibition curve with a large enough effect; inconclusive = small, poorly fitted or top-dose-only effect; inactive = no such curve, though single readings can be large or run the other way. Non-standard residues stand in square brackets, D forms with d. Residues, ends and D or L forms follow the SMILES beside them. Dip = N[C@H](C(=O)O)C(c1ccccc1)c1ccccc1

assay: BET inhibitor-based combinations targeting novel dependencies in MECOM-rearranged (r) AML: UCSD-AML1 cell line (AID 2202235); details: UCSD-AML1 AML cells viability, CellTiter-Glo, 48 h; series mostly up to 46 µM; note: nearly all actives have a fitted effect of over 40% in size
Text: Ecotropic viral insertion site 1 (EVI1) is located on chromosome 3q26.2 as part of the MECOM (MDS and EVI1 complex) locus. Under normal hematopoiesis, EVI1 is a regulator of hematopoietic stem cell maintenance and self-renewal and EVI1 levels decrease as the cells differentiate. In approximately 5-10% of de novo acute myeloid leukemia (AML) EVI1 is aberrantly expressed, including Chromosomal inv(3)(q21;q26.2) or t(3;3)(q21;q26.2) alterations (MECOM-r) that account for about 50% of AML with EVI1 overexpression 31. AMLs with high levels of EVI1 have a poor prognosis and an overall survival time averaging between 10-14 months. EVI1 overexpression confers resistance in leukemia cells, highlighting the need to develop new targeted therapies for EVI1 overexpressing AMLs. Here, we performed an unbiased chemical drug screening by evaluating the single agent activity of a collection of 2,480 oncology-focused, approved and investigational drugs (NCATS Mechanism Interrogation Plates, MIPE v5.0) against a panel of seven AML cell lines. These included four MECOM-r cell-lines (AML-191, AML-194, UCSD-AML1 and HNT-34) and three non-MECOM-r AMLs (MV4-11, OCI-AML3 and SET-2). Exploiting the mechanistic redundancy built in the library, we identified target-level sensitivities in MECOM-r AML cells and relative activity as compared to other AML subtypes.
A collection of 2480 mechanistically annotated dugs (MIPE v5.0) was used to screen four 3q26.2 rearranged AML cell lines and three non-3q26.2 rearranged AML cell lines. This library purposely exploits redundancy by including multiple inhibitors of key onco-targets, while simultaneously encompassing mechanistic diversity, targeting more than 800 distinct mechanisms of action. Briefly, cells were seeded in 5 uL of growth media using a Multidrop Combi dispenser into 1536 well white polystyrene tissue culture treated plates (Corning) at a density of 500cells/well. For each cell-line, for each of the 2480 drugs in MIPE v5.0 library, an 11-point dose curve was generated via a 1536 pin-tool. Plates were incubated for 48 hr at standard incubator conditions, covered by a stainless steel gasketed lid to prevent evaporation. Cell viability was determined by luminescence based, Cell Titer Glo assay (Promega). In detail, 3 uL of Cell Titer Glo were added to each well and plates were incubated at room temperature for 15 min with a stainless-steel lid in place. Luminescence readings were taken using a Viewlux (PerkinElmer) with a 2 s exposure time per plate. Compound dose-response curves were normalized to DMSO and empty well controls on each plate. Quantitative drug activity data from dose-response curves was determined utilizing area Under the Curve (AUC) and Z-transformed AUC (Z-AUC, a mean-centering transformation applied to each individual cell-line screened).
Potency is the fitted concentration of half-maximal effect.

Compound | Potency | viability (% of control)
CN(C(=O)CNC(=O)/C=C/c1cccc(Cl)c1)C1CCS(=O)(=O)CC1 | inactive | –
COc1ccc(S(=O)(=O)N2CCc3cccc(-c4ccncc4)c32)cc1 | 1180 nM (active) | –
N#CCC1(n2cc(-c3ncnc4[nH]ccc34)cn2)CN(C2CCN(C(=O)c3ccnc(C(F)(F)F)c3F)CC2)C1 | 3720 nM (active) | –
CCC1=C[C@@H]2CN(C1)Cc1c([nH]c3ccccc13)[C@@](C(=O)OC)(c1cc3c(cc1OC)N(C)[C@H]1[C@@](O)(C(=O)OC)[C@H](OC(C)=O)[C@]4(CC)C=CCN5CC[C@]31[C@@H]54)C2 | 407 nM (active) | –
Cc1cc(C)c(CNC(=O)c2cc(-c3ccc(N4CCN(C)CC4)nc3)cc3c2c(C)cn3C(C)C)c(=O)[nH]1 | inactive | –
CC(C)C[C@H](NC(=O)c1cc2ccccc2s1)C(=O)N1CCN(C(=O)[C@H](CO)NS(=O)(=O)c2ccc(Cl)cc2Cl)CC1 | inactive | –
CC1(C)CC[C@]2(C(=O)O)CC[C@]3(C)C(=CC[C@@H]4[C@@]5(C)C[C@@H](O)[C@H](O)C(C)(C)[C@@H]5CC[C@]43C)[C@@H]2C1 | inactive | –
C[C@@H]1COC(Nc2ccc3ncnc(Nc4ccc(OCc5nccs5)c(Cl)c4)c3c2)=N1 | 26300 nM (active) | –
O=C(NCc1ccc(S(=O)(=O)c2cccc(C(F)(F)F)c2)cc1)c1cnc2[nH]ncc2c1 | 20.9 nM (active) | –
C[C@H](CCC(=O)O)[C@H]1CC[C@H]2[C@@H]3[C@@H](O)C[C@@H]4C[C@H](O)CC[C@]4(C)[C@H]3CC[C@]12C | inactive | –
C/C=C(/C)C(=O)O[C@H]1C(C)=CC23C(=O)C(C=C(CO)[C@@H](O)[C@]12O)[C@H]1[C@@H](C[C@H]3C)C1(C)C (stereo not given in full) | 1.9 nM (active) | –
NCCCC[C@H](NC(=O)[C@@H](NC(=O)[C@H](Cc1c[nH]c2ccccc12)NC(=O)[C@H](CCCCN)NC(=O)[C@H](CCCCN)NC(=O)[C@H](Cc1c[nH]c2ccccc12)NC(=O)[C@H](Cc1c[nH]c2ccccc12)NC(=O)[C@H](CCCCN)NC(=O)[C@@H](N)CCCCN)C(c1ccccc1)c1ccccc1)C(N)=O (H-KKWWKKW[Dip]K-NH2) | inactive | –
N=C(N)c1ccc2nc(-c3cc(CC(=O)N[C@@H](CC(=O)O)C(=O)O)cc(-c4cc(S(N)(=O)=O)ccc4O)c3O)[nH]c2c1 | inactive | –
C=CCNC1=C2CC(C)CC(OC)C(O)C(C)/C=C(\C)C(OC(N)=O)C(OC)/C=C/C=C(\C)C(=O)NC(=CC1=O)C2=O (stereo not given) | 1320 nM (active) | –
CCS(=O)(=O)c1ccc2oc(-c3ccc4ccccc4c3)nc2c1 | inactive | –
CN(C)c1ccc(C(=O)NCCCCCCC(=O)NO)cc1 | 1050 nM (active) | –
CCOC(=O)[C@@]1(CCCCCCOc2ccc(Cl)cc2)CO1 | inactive | –
N#Cc1ccnc(N2C(=O)CC[C@H]2C(=O)N(c2cncc(F)c2)C(C(=O)NC2CC(F)(F)C2)c2ccccc2Cl)c1 (stereo not given in full) | inactive | –
OC1CCC([C@H](O)C[C@H]2c3c(F)cccc3-c3cncn32)CC1 (stereo not given in full) | inactive | –
O=c1oc2c(C3OCCCO3)c(O)ccc2c2c1CNCC2 | inactive | –

Compound | Potency | viability (% of control)
Cn1ncc(NC(=O)c2nc(-c3c(F)cccc3F)sc2N)c1N1CC[C@@H](N)[C@H](F)CC1 | 93.4 nM (active) | –
CN[C@@H](C)C(=O)N[C@H](C(=O)N1CCC[C@H]1C(=O)Nc1sc(-c2ncco2)nc1-c1ccccc1)C1CCCCC1 | 1180 nM (active) | –
COc1ccc2c(c1)C(c1ccc(F)cc1)=C(CN1CCCC1)CO2 | inactive | –
COCCNCCCn1c(C(=O)CF)c(-c2ccc(C)cc2)c2c(N)ncnc21 | inactive | –
COC(=O)/C=C/C(=O)OC | inactive | –
Cc1oc(=O)oc1CN1CCN(c2cc3c(cc2F)c(=O)c(C(=O)O)c2n3C(C)S2)CC1 (stereo not given) | inactive | –
CC(C)(C(=O)NCC(F)(F)C(F)(F)F)C(=O)N[C@@H]1C(=O)Nc2ccccc2-c2ccccc21 | inactive | –
CN(C)Cc1cccc(N=C(c2ccccc2)c2c(O)[nH]c3cc(C(N)=O)ccc23)c1 | inactive | –
Cc1c(F)ccc(C(=O)Nc2cc([N+](=O)[O-])ccc2N2CCN(C)CC2)c1Cl | inactive | –
CCCCC[C@H](O)/C=C/[C@H]1[C@H](O)CC(=O)[C@@H]1CCCCCCC(=O)O | 11800 nM (active) | –
O=C(/C=C/c1ccc(/C=C/C(=O)Nc2ccc(C3=NCCN3)cc2)cc1)Nc1ccc(C2=NCCN2)cc1 | – | 115% [at 5.12 µM]
[O-][n+]1cccc(-c2nc3c(Cl)cccc3cc2[C@@H](Nc2ncnc3cccnc23)C(F)(F)F)c1 | 6610 nM (active) | –
COCCn1c2c([n+](Cc3cnccn3)c1C)C(=O)c1ccccc1C2=O | 105 nM (active) | –
CN1C(N)=N[C@](C)(c2cc(NC(=O)c3ccc(F)cn3)ccc2F)CS1(=O)=O | inactive | –
O=C(NO)c1cnc(NC2(c3ccccc3)CC2)nc1 | 8330 nM (active) | –
O=c1cc(O)c(Cl)c[nH]1 | inactive | –
Cc1cc2cc(Oc3ccnc(Nc4cccc(CS(=O)(=O)NCCN(C)C)c4)n3)ccc2[nH]1 | 16600 nM (active) | –
COC(=O)c1ccc([C@H]2c3[nH]c4ccccc4c3C[C@H](C(=O)OC)N2C(=O)CCl)cc1 | 166 nM (active) | –
CN1CCN(c2cccc(Nc3nc4c(-c5ccc(S(C)(=O)=O)cc5)cccn4n3)c2)CC1 | 1660 nM (active) | –
CC(=O)OCC(=O)[C@@]12OC(C)(C)O[C@@H]1C[C@H]1[C@@H]3C[C@H](F)C4=CC(=O)C=C[C@]4(C)[C@@]3(F)[C@@H](O)C[C@@]12C | inactive | –
